Bioassay records as filed in PubChem.
PAFAH2 FP inh: PAFAH2 (human) inhibition; inhibition, % at 3.39 µM; 0.99% of 340,000 active; AID 492956; Q99487; recombinant PAFAH2, FP-rhodamine activity probe, fluorescence polarization;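 active = inhibition above the mean over all tested compounds plus 3 SD, cut at about 30% in these data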;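 note: inhibitors block probe labeling of enzyme so polarization drops; 0% = enzyme with DMSO and 100% = wells lacking PAFAH2 protein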
PAFAH1B2 inh: blocks human PAF acetylhydrolase 1b catalytic subunit 2; AID 492953; recombinant PAFAH1B2, FP-rhodamine activity probe, fluorescence polarization; 1.2% of 340,000 active; P68402; inhibition, % at 3.39 µM;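 active = inhibition above the mean of all tested compounds plus 3 SD, cut at about 24% in these data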;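 note: 0% = enzyme with DMSO and 100% = wells lacking PAFAH1B2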
E coli Lon inh: inhibitors of E. coli Lon protease; P0A9M0; purified E. coli Lon protease, fluorescence polarization; inhibition, % at 7.94 µM; 0.42% of 360,000 active; AID 602123; in the data active = inhibition above about 13%, passing the limit was not always enough;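 note: 0% = enzyme with probe and DMSO and 100% = no enzyme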
PAFAH1B3 inh: blocks human PAF acetylhydrolase 1B catalytic subunit 3. Q15102. recombinant PAFAH1B3, FP-rhodamine probe, fluorescence polarization. inhibition, % at 3.39 µM. 0.28% of 340,000 active. AID 492972;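 active = inhibition above the screen-wide average of all tested compounds plus 3 SD, cut at about 25% in these data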;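 note: 0% = enzyme with DMSO only and 100% = wells lacking PAFAH1B3 protein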
Target sequence (Q15102 whole entry, looked up): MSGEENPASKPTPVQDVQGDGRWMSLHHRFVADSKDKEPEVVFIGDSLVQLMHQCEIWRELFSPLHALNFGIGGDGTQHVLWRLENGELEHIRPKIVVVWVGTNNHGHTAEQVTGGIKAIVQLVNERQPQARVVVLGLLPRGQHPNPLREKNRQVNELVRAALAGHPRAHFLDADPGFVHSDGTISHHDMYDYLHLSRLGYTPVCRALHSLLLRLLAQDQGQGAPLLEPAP
Rin1-Abl PPI inh: human Rin1-Abl interaction inhibition; inhibition, % at 7.35 µM; AID 588664; TR-FRET Rin1/Abl binding, biochemical; 0.4% of 360,000 active; in the data active = inhibition above about 5%, passing the limit was not always enough
pPAFAH inh: pPAFAH (human) enzyme inhibition; recombinant pPAFAH, FP-rhodamine probe fluorescence polarization; inhibition, % at 3.39 µM; 1.5% of 330,000 active; Q13093;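 active = inhibition above the mean inhibition across the screen plus 3 SD, cut at about 25% in these data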;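 note: inhibitors block binding of the rhodamine activity-based probe so polarization drops; 0% = enzyme with DMSO and 100% = wells lacking pPAFAH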
PAFAH2 FP conf: PAFAH2 (human) inhibition, confirmed; shares compounds with PAFAH2 FP inh; inhibition, % at 3.39 µM; 65% of 2,300 active; recombinant PAFAH2, FP-rhodamine activity probe, fluorescence polarization; AID 493030;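 active = mean inhibition over three repeats above a set limit taken from the earlier primary screen, cut at about 30% in these data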;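 note: inhibitor blocks binding of rhodamine activity probe so polarization falls; 0% = enzyme with DMSO and 100% = wells lacking PAFAH2 protein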
* hit, by the source's call; . = not tested or not shown. Rows were chosen to be rich in hits. Some 3.1% of all compounds tested hit in one or more screens of this group.

SMILES	PAFAH2 FP inh	PAFAH1B2 inh	E coli Lon inh	PAFAH1B3 inh	Rin1-Abl PPI inh	pPAFAH inh	PAFAH2 FP conf
Cc1cc(O)c(/C=N/Nc2cccc(Cl)c2)c(=O)o1	38*	1	0	6	-1	4	30*
Cc1ccc(NC(=O)COC(=O)c2ccc3c(c2)NC(=O)C2CCCN32)cc1 (configuration not stated)	68*	-10	-17	-13	1	6	76*
O=c1oc(-c2ccccc2NS(=O)(=O)c2ccccc2)nc2ccccc12	77*	5	-5	-1	0	-6	67*
O=C(NCC(c1cccs1)N1CCOCC1)c1ccccc1NS(=O)(=O)c1ccc(Cl)c([N+](=O)[O-])c1 (configuration not stated)	43*	17	4	13	1	-3	81*
COc1ccc(S(=O)(=O)C(C#N)c2nc3ccccc3nc2N2CCCC(C)C2)cc1 (configuration not stated)	31*	7	8	7	0	1	21
Cc1ccc(S(=O)(=O)N2CCC(=O)CC2)cc1	2	8	-8	5	-1	-4	.
Cc1ccsc1C(=O)OCC(=O)NCc1ccccc1	34*	0	1	8	5	8	23
CC(C)c1ccc2[nH]c(O)c(N=NC(=S)NCCc3ccccc3)c2c1	-6	-7	8	9	-3	-2	.
COc1ccc(-c2oc3c(c2-c2cnc(OC)nc2)C(O)CC3)cc1 (configuration not stated)	.	.	2	.	.	.	.
O=C(Cc1cccc2ccccc12)Nc1ccc(Br)cc1C(=O)O	36*	7	-5	18	0	-7	25
CC(C)NC(=O)c1cc(C2CCCCN2C(=O)c2ccccc2)on1 (configuration not stated)	.	.	-6	.	-8	.	.
CCc1cc(/C(Cc2ccccn2)=N\O)c(O)cc1O	14	13	-11	21	4	8	.
CCOc1ccc(Cl)cc1-c1cc(C(=O)NC2CCCCC2)[nH]n1	.	.	-3	.	-3	.	.
O=Cc1cc2cc3c(cc2nc1Cl)OCCO3	.	.	.	.	.	2	.
CC1COC(=C2C(=O)OCC2C)C1 (configuration not stated)	.	.	-4	.	-4	.	.
O=C1C(Cl)=C(Nc2ccccc2O)C(=O)N1CCc1ccccc1	44*	6	-6	-14	-5	19	37*
Cn1c(C(=O)OCC(=O)NCc2ccco2)cc2sccc21	45*	-5	2	19	5	14	22
Cc1ccccc1NC(=O)COC(=O)c1ccc2c(c1)OCCO2	58*	2	4	2	3	.	52*
O=C(COC(=O)c1cccc(S(=O)(=O)N2CCOCC2)c1)Nc1ccc(Cl)cn1	64*	2	2	5	-2	3	47*
CCOC(=O)C1(C)CCN1C(=O)c1ccc(OC)c(F)c1 (configuration not stated)	.	.	-4	.	0	.	.
COc1ccc(C(=O)O/N=C(\N)Cc2ccc(Cl)c(Cl)c2)cc1OC	90*	-6	3	-3	-3	9	82*
O=C(COC(=O)c1n[nH]c2ccccc12)NC1CCCCC1	80*	-9	1	3	3	-11	68*
Cc1cccc(/C(N)=N/OC(=O)c2cccs2)c1	45*	4	-2	-2	1	4	30*
CCOc1ccc(C(=O)Nc2cccc3ncccc23)cc1Cl	2	2	-2	-3	-1	3	.
C[n+]1cc(C(=O)N2CCCCC2)ccc1/C=C/c1c[nH]c2ccccc12	-11	-10	-373	-3	-66	-1	.
CCc1nc2ccc(C(=O)Nc3ccc4c(c3)OCC(=O)N4)cn2c1N(C)Cc1nccn1C	.	.	-12	.	-1	.	.
